Screening data from PubChem.
MCL1-BIM inh = inhibitors of human MCL1 binding to BIM-BH3 peptide; Q07820; inhibition, % at 10.9 µM; actives 0.68% (n = 320,000); GST-MCL1 / FITC-Bim-BH3 fluorescence polarization; AID 2057;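 active = inhibition above the mean inhibition of all tested compounds plus 3 SD, set per campaign, cut at about 40% in these data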;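 note: 0% = DMSO wells and 100% = unlabeled Bim-BH3 peptide control; higher means more loss of mP so more displacement of Bim peptide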
EBV gp42 inh = inhibitors of Epstein-Barr virus glycoprotein 42. inhibition, % (tested at 21.74 µM). actives 0.42% (n = 220,000). Fluorescence polarization binding assay, mP read-out. Q1HVG2; in the data active = inhibition above about 50%
Bcl-xL primary = Bcl-xL (human) inhibition; GST-Bcl-xL / FITC-Bim BH3 peptide fluorescence polarization; inhibition, % at 10.9 µM; actives 0.7% (n = 320,000); AID 2129;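 active = inhibition above the mean of all tested compounds plus 3 SD, cutoff set per campaign, cut at about 30% in these data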;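 note: 0% = DMSO wells and 100% = unlabeled Bim-BH3 peptide competitor; inhibitors lower millipolarization by displacing the labeled peptide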
eLon inh = inhibits E. coli Lon protease | P0A9M0 | actives 0.42% (n = 360,000) | purified E. coli Lon protease, fluorescence polarization | inhibition, % at 7.94 µM; in the data active = inhibition above about 13%, passing the limit was not always enough;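 note: 0% = enzyme with probe and DMSO and 100% = no enzyme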
Target sequence (P0A9M0 whole entry, looked up): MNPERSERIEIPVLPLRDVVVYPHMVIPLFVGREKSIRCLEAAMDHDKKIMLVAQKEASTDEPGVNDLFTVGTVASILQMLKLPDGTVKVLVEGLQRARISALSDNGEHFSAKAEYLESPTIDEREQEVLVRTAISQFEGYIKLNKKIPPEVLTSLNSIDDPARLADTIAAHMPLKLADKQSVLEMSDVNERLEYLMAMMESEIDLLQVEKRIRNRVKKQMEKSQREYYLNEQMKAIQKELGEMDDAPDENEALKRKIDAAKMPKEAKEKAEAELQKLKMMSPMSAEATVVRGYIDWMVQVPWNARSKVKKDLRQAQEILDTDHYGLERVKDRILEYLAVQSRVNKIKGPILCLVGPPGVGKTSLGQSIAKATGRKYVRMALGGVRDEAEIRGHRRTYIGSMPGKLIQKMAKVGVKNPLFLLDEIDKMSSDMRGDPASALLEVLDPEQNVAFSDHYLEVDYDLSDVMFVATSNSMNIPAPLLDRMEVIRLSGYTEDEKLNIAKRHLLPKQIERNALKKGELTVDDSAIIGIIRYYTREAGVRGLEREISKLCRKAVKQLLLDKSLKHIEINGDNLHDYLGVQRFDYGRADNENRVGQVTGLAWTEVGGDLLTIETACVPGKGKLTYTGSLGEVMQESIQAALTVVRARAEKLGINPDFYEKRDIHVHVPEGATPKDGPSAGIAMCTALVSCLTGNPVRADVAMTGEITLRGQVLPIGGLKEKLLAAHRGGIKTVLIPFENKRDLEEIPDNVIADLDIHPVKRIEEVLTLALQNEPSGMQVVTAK
GLD-1 TGE inh = GLD-1-TGE RNA interaction inhibition (C. elegans); purified GLD-1 + fluorescein TGE RNA, fluorescence polarization; inhibition, % at 5.96 µM; Q17339; actives 0.44% (n = 320,000);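 active = percent inhibition above a per-plate cutoff, the plate mean of test compounds plus 3 SD, cut at about 30% in these data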;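 note: 0% = DMSO wells with GLD-1 and probe and 100% = wells lacking GLD-1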
MEX-5 binding = C. elegans MEX-5 TCR-2 RNA binding activity; Q9XUB2; MEX-5/FITC-TCR2 RNA binding, fluorescence polarization; hits give low values; activity score (negative = inhibition of binding), % at 10 µM; actives 0.38% (n = 300,000);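 active = inhibition past about -25% in most replicates, and total fluorescence under double the plate's negative control median, limit read from the data; inconclusive = replicates evenly split on the limit, or fluorescence at least double controls; inactive = too little inhibition in most replicates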;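 note: 0% = DMSO and -100% = 5 µM competing unlabeled TCR2 RNA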
BCLXL inh confirm = counter-screen for MCL1 inhibitors: confirmation of human Bcl-xL inhibitors; GST-Bcl-xL / FITC-Bim BH3 peptide FP binding; actives 54% (n = 1,700); shares compounds with MCL1-BIM inh; inhibition, % at 10.9 µM;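 active = inhibition above a cutoff equal to the mean inhibition of all tested compounds plus 3 SD, cut at about 30% in these data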;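 note: 0% = DMSO wells and 100% = unlabeled Bim BH3 control peptide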
MCL1 inh confirm = confirmation of human MCL1 and BIM-BH3 interaction inhibitors; shares compounds with MCL1-BIM inh; GST-MCL1 / FITC-Bim-BH3 fluorescence polarization; inhibition, % at 10.9 µM; actives 61% (n = 1,700);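 active = inhibition above the average of all tested compounds plus 3 SD, cut at about 40% in these data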;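 note: 0% = DMSO wells and 100% = unlabeled Bim-BH3 control peptide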
An asterisk follows results filed as active; u = inconclusive; x = no result shown; + = active, no number. Hits are enriched below; roughly 1.5% of the tested compounds scored in any of these assays.

SMILES	MCL1-BIM inh	EBV gp42 inh	Bcl-xL primary	eLon inh	GLD-1 TGE inh	MEX-5 binding	BCLXL inh confirm	MCL1 inh confirm
CC(C)C[C@H]1C(=O)N2CCC[C@H]2[C@]2(O)O[C@](NC(=O)C3C=C4c5cccc6[nH]c(Br)c(c56)C[C@H]4N(C)C3)(C(C)C)C(=O)N12 (stereo not given in full)	115*	x	100*	56	92*	2	16	19
O=C(O)/C(=C\c1ccc(Cl)c([N+](=O)[O-])c1)c1ccc(S(=O)(=O)N2CCCC2)s1	43*	x	11	-6	-1	x	19	49*
O=[N+]([O-])/C(C(Cl)=C(Cl)Cl)=C(\Nc1ccc(F)cc1)n1cncn1	2	-23	3	x	7	2	x	x
Cc1ccc(-c2cc(C(=O)Nc3ccccn3)c3ccccc3n2)o1	47*	30	29	3	9	-1	32*	69*
CC(C)CNC(=S)NC(=O)c1ccc(F)cc1	-18	-13	-13	-34	-3	1	x	x
COc1ccccc1NC(=O)N1CCc2[nH]c3ccc(F)cc3c2C1	50*	8	52*	4	51*	-2	14	20
CC(C)OCCCn1c(=N)c(C(N)=S)cc2c(=O)n3ccccc3nc21	82*	37	83*	-33	11	-18	70*	86*
S=C(NC1CCCCCC1)NC1CCCC1	7	-4	4	-8	0	1	x	x
COc1ccc(NC(=O)c2cccc(S(=O)(=O)N3CCc4ccccc43)c2)cn1	60*	28	61*	1	49*	-7	46*	58*
CCN1CCc2c(sc(N)c2C#N)C1	59*	-4	58*	-30	-52	-8	47*	40*
CC(=O)Nc1ccc(NC(=O)C(C)OC(=O)C2CCCC2)cc1 (stereo not given)	-11	x	-19	-1	-5	0	x	x
CC(=O)c1c2c3c(cccc3n(C)c1=O)C(=O)c1ccccc1-2	96*	x	85*	x	67*	-12	129*	152*
CC1(O)C(=O)C=C2C=C(c3ccc(C#N)cc3)OC=C2C1=O (stereo not given)	47*	x	8	x	8	1	13	40*
Oc1c(C=NCc2ccccc2)sc2ccccc12	10	0	6	6	3	-1	x	x
Cn1c(SCC(=O)N2CCCCC2)nc2c([nH]c3ccccc32)c1=O	0	5	5	0	3	2	x	x
O=C1C(Cl)=C(NC(=O)c2ccccc2)C(=O)C(Cl)=C1NC(=O)c1ccccc1	57*	x	36*	19	22	-86*	54*	57*
O=c1cc2oc3cc(O)c(O)cc3c(-c3ccccc3[N+](=O)[O-])c-2cc1O	87*	x	31*	3	8	-11	62*	104*
CCCC1=[N+](CC)CCn2c(C)ccc21	-15	-36	-9	1	-2	0	x	x
COc1ccccc1-c1cccc([C@@H]2C[C@H]3[C@H](CON3C)CN2Cc2ccccc2)c1	x	x	x	-3	x	x	x	x
COc1c(-c2ccc(O)cc2)oc2cc(O)cc(O)c2c1=O	43*	-16	9	4	4	x	23	86*
COC(=O)CCCC1=CC2=CC(=O)C(C)(OC(=O)c3cccs3)C(=O)C2=CN1c1ccccc1 (stereo not given)	16	x	17	9	15	-7	x	x
CC1(C)CC(=O)C2=C(C1)Nc1ccccc1N=C2	106*	31	91*	x	63*	-16	29	27
COc1ccc(C2C=C(c3ccc(C)c(C)c3)Nc3ncnn32)c(OC)c1OC (stereo not given)	0	0	5	11	10	3	x	x
CC(=O)N1CCC(C(=O)Nc2ccc(S(=O)(=O)N3CCCC(C)C3)cc2)CC1 (stereo not given)	x	x	x	-4	x	x	x	x
O=C1CCCC2=C1C(c1ccc(O)c(O)c1)Nc1ccc3ncccc3c12 (stereo not given)	50*	9	36*	3	7	-7	41*	57*
SMILES	MCL1-BIM inh	EBV gp42 inh	Bcl-xL primary	eLon inh	GLD-1 TGE inh	MEX-5 binding	BCLXL inh confirm	MCL1 inh confirm
CCCSCC(=O)Nc1ncc2c(n1)-c1ccccc1CC2	62*	60*	66*	3	21	-7	71*	90*
CC(=O)c1ccc2c(c1)C1C=CCC1C(c1ccc(S(=O)(=O)N3CCOCC3)cc1)N2 (stereo not given)	10	6	22	-2	-1	x	x	x
N#Cc1c(N)nc2c3c(sc(=N)c2c1N)NC(=O)CC3c1ccccc1 (stereo not given)	42*	0	47*	-18	0	-3	x	x
Cc1ccccc1OCC(=O)OCC(=O)Nc1ncc(Cl)c(C)c1Cl	41*	x	23	11	7	x	26	47*
CCN(CC)c1ccc2c(c1)C(=O)N(C)C2=O	28	26	27	4	20	-7	x	x
O=C(O)c1ccc(-n2cccc2/C=C2/SC(=O)N(CC(=O)N3CCCC3)C2=O)cc1	55*	x	14	-6	1	-21	19	50*
COc1cccc(Nc2nc(CN3CCOCC3)nc3sc4c(c23)CCCC4)c1	7	-2	5	-12	4	1	x	x
COc1cc(-c2nnc(SCc3cc(=O)oc4cc(O)c(O)cc34)o2)cc(OC)c1OC	62*	30	6	3	-4	-3	14	61*
CCn1c(SCC(=O)N/N=C/C=C/c2ccco2)nnc1-c1ccccc1	16	-2	13	3	5	-3	x	x
O=C(O)C1Nc2c(C(=O)N3CCOCC3)cccc2C2C=CCC12 (stereo not given)	68*	-3	50*	6	17	-57*	42*	72*
CCOc1ccc(S(=O)(=O)Nc2ccc(O)c(Sc3ncn[nH]3)c2)cc1	4	2	6	11	0	-4	x	x
O=C(CSc1nnc(SCc2ccccc2)s1)N/N=C/C=C/c1ccco1	58*	68*	9	-11	5	1	23	67*
O=C(CCN1C(=O)c2ccc([N+](=O)[O-])cc2C1=O)Nc1nccs1	3	-16	2	-3	0	2	x	x
COc1ccccc1NC(=O)CC(NC1CCCCC1)C(=O)O (stereo not given)	62*	-5	0	-6	-1	0	-16	-18
CCCn1c(O)c(N=NC(=O)CNC(=O)c2cccnc2)c2ccccc21	-3	x	0	8	-2	1	x	x
CCN=C1SC(CC(=O)NCCc2ccc(OC)cc2)C(=O)N1CC (stereo not given)	6	-5	5	-1	10	0	x	x
